The results in this text go back to PubChem BioAssay (NCI).

Test systems include NCI-H23 lung; NCI-H226 lung; NCI-H322M lung; HOP-62 NSCLC; NCI-H460 lung; HOP-92 NSCLC; NCI-H522 lung; A549/ATCC NSCLC; 786-0 renal; COLO 205 colon.
What all share (assay): NCI-60 one-dose screen, 48 h (100 = growth as untreated, 0 = no growth, -100 = all killed)
What all share (conditions): 10 µM unless noted

SMILES strings stand for the structures. About 83,000 compounds went through this panel and 20% of them were active in at least one assay; those are over-represented in the sample as a whole.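 96-well plates, one dose, 48 hours. Percent growth reported; active if below 10.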 Unmarked numbers belong to inactive results. Activity calls are given as the source filed them.

On to `CCOc1nc(-c2ccccc2)cc2c(O)c(C(=O)O)[nH]c(=O)c12`, for which the growth in the assay with NCI-H23 lung is 60.9%; in the assay with NCI-H226 lung, 101%; in the assay with NCI-H322M lung, 147%; in the assay on HOP-62 NSCLC, 98.2%; with NCI-H460 lung, 102%; in the assay on HOP-92 NSCLC it was 28.2%. Also, the growth was 136% with NCI-H522 lung, 108% in the assay with A549/ATCC NSCLC, 111% in the assay on 786-0 renal and 118% in the assay on COLO 205 colon.
On to `CCCCN1CCCn2c1nc1c2c(=O)n(CCC)c(=O)n1CCC`, for which the growth with NCI-H23 lung is 104%; in the assay on NCI-H226 lung it was 113%; in the assay on NCI-H322M lung it was 97.7%; in the assay with HOP-62 NSCLC, 102%; with NCI-H460 lung, 99.6%; with HOP-92 NSCLC, 81.7%. For the same molecule, the growth in the assay on NCI-H522 lung was 76.6%; with A549/ATCC NSCLC it was 82.2%; in the assay on 786-0 renal, 95.8%; in the assay with COLO 205 colon, 114%.
Consider `FC(F)(F)c1[nH]ncc1-c1nc2ccc3n[nH]c(C#Cc4cccnc4)c3c2c2c1CCCC2`, for which the growth was 34.1% in the assay with NCI-H23 lung; 47.5% in the assay on NCI-H226 lung; 32.8% in the assay on NCI-H322M lung; 36% in the assay with HOP-62 NSCLC; 19.1% with NCI-H460 lung; 71.6% with HOP-92 NSCLC. Besides, the growth with NCI-H522 lung was 28.7%; in the assay with A549/ATCC NSCLC it was 27%; in the assay with 786-0 renal, 30.7%; in the assay on COLO 205 colon it was 33.4%.
For the molecule `COc1cc2c(cc1OC)C(Sc1ccc(SC)cc1)c1c(nc(N)c(C#N)c1N)O2` (stereo not given), the growth in the assay with NCI-H23 lung was -56.1% (active); with NCI-H226 lung it was -65.7% (active); in the assay with NCI-H322M lung it was -86.9% (active); in the assay on HOP-62 NSCLC it was -46.3% (active); in the assay on NCI-H460 lung, -79% (active); in the assay with HOP-92 NSCLC, -23.7% (active). Besides, the growth in the assay on NCI-H522 lung is -92.6% (active); with A549/ATCC NSCLC it was -63.5% (active); in the assay with 786-0 renal, -80.7% (active); in the assay with COLO 205 colon, -79% (active).
With `CCN=C1C=CC(=C(c2ccc(N)cc2)c2ccc(N(CC)CC)c(C)c2)C=C1`, the growth with NCI-H23 lung was -14.9% (active); in the assay on NCI-H226 lung it was -30.9% (active); in the assay with NCI-H322M lung, 3.81% (active); in the assay with HOP-62 NSCLC, 9.19% (active); with NCI-H460 lung it was -53.9% (active); in the assay on HOP-92 NSCLC it was -40.5% (active). The growth in the assay on NCI-H522 lung is -5.45% (active); in the assay with A549/ATCC NSCLC it was 10.3%; in the assay on 786-0 renal, -47.2% (active); with COLO 205 colon, -43.1% (active).
Turning to `CCOC(=O)c1sc2nc(-c3cccc(O)c3)nc(N3CCOCC3)c2c1C`, the growth with NCI-H23 lung is 69.3%; in the assay with NCI-H226 lung it was 82.8%; in the assay with NCI-H322M lung it was 70.7%; with HOP-62 NSCLC, 68.5%; with NCI-H460 lung, 68.2%; in the assay with HOP-92 NSCLC, 30.8%. Besides, the growth in the assay with NCI-H522 lung was 46.1%; in the assay with A549/ATCC NSCLC, 47.4%; in the assay with 786-0 renal, 67.7%; in the assay on COLO 205 colon, 105%.
As to `CCN1CCC2(CC1)NC(=O)c1c(c3ccc(Cl)c(Cl)c3n1C)C2C#N` (stereo not given), the growth in the assay on NCI-H23 lung was 70%; with NCI-H226 lung it was 72%; with NCI-H322M lung it was 57%; in the assay on HOP-62 NSCLC it was 62%; with NCI-H460 lung it was 54.6%; with HOP-92 NSCLC it was 40.5%. The growth was 61.5% in the assay on NCI-H522 lung, 52.1% in the assay with A549/ATCC NSCLC, 63.7% in the assay on 786-0 renal and -31.4% (active) in the assay on COLO 205 colon.
On to `O=C(O)c1ccc(N=CC(=O)c2ccc(-c3ccccc3)cc2)cc1`, for which the growth in the assay on NCI-H23 lung is 93.6%; with NCI-H226 lung, 83.9%; in the assay with NCI-H322M lung it was 105%; in the assay with HOP-62 NSCLC, 103%; in the assay with NCI-H460 lung, 104%; in the assay with HOP-92 NSCLC it was 84.2%. For the same molecule, the growth in the assay on NCI-H522 lung is 87.2%; in the assay with A549/ATCC NSCLC, 92.1%; with 786-0 renal it was 104%; in the assay on COLO 205 colon it was 111%.
On to `COc1ccc(-n2nc(C)c3c(Nc4ccc(NC(=O)Nc5cccc(C(F)(F)F)c5)cc4)ncnc32)cc1`, for which the growth in the assay with NCI-H23 lung is 9.95% (active); in the assay on NCI-H226 lung, 34.1%; with NCI-H322M lung, 5.43% (active); in the assay on HOP-62 NSCLC, -37.9% (active); with NCI-H460 lung, 1.6% (active); in the assay with HOP-92 NSCLC it was -26.4% (active). Further, the growth with NCI-H522 lung is 4.21% (active); in the assay on A549/ATCC NSCLC, -19.2% (active); in the assay on 786-0 renal it was -47.4% (active); in the assay with COLO 205 colon, -39.2% (active).
For `CCCSc1ccc2nc(NC(=O)OC)[nH]c2c1`, the growth in the assay with NCI-H23 lung is 24%; in the assay on NCI-H226 lung, 23.2%; with NCI-H322M lung, 60.1%; with HOP-62 NSCLC, 35.2%; in the assay with NCI-H460 lung, 6.79% (active); in the assay with HOP-92 NSCLC, 33.6%. Also, the growth in the assay on NCI-H522 lung was -35.7% (active); with A549/ATCC NSCLC, 16.5%; with 786-0 renal, 31%; in the assay with COLO 205 colon, 5.29% (active).
